Drawing on PubChem BioAssay (Tox21), this text covers Potency for 40 compounds.

Results filed as inconclusive are left out. Entries that show only a call come without a potency. The source made the active and inactive calls. Calls come from the whole dose curve; as a rule, active = well fitted inhibition curve with a large enough effect in the repeat runs; inconclusive = weak or mixed curves; inactive = flat fitted curve, though single readings scatter.
Potency is the fitted concentration of half-maximal effect.

A short description of this assay: qHTS assay to identify small molecule HDAC inhibitors (AID 1259364). Note: nearly all actives have a fitted effect of over 45% in size. Conditions: HCT-116 HDAC-Glo I/II luminescence, 2 h; series mostly up to 92.4 µM. From the text: U.S. Tox21 Program National Center for Advancing Translational Sciences [NCATS] NIH Chemical Genomics Center [NCGC] U.S. Environmental Protection Agency [EPA] National Institutes of Environmental Health Sciences [NIEHS] National Toxicology Program [NTP] U.S. Food and Drug Administration [FDA] Tox21 Assay Overview: Histone deacetylases (HDACs) are a group of epigenetic enzymes that regulate gene expression by histone deacetylation. HDACs are capable of introducing epigenetic modifications and such aberrations contribute to the onset and progression of several human diseases, thus making HDACs a popular therapeutic target. For identifying endogenous class I/II HDAC inhibitors a homogenous, luminogenic HDAC I/II cell based assay was used to measure the relative activity of class I and II HDACs from cells. Wild type HCT-116 cells were used to screen Tox21 libraries for identifying class I/II HDAC inhibitors.
Tox21 Assay Protocol Summary: HCT-116 cells were dispensed at 1,500 per well in 5uL of culture medium into white solid bottom 1536-well plates (Greiner Bio-One, Monroe, NC) using a Multidrop Combi (Thermo Scientific, Waltham, MA) dispenser. The assay plates were incubated at 37 C and 5% CO2 for an overnight, and then 23nL of compounds dissolved in DMSO and positive control were transferred using a Pintool station (Wako, San Diego, CA). The assay plates were incubated at 37C and 5% CO2 for 2hr. After compound treatment, 4uL of HDAC-Glo reagent (Promega Corporation, Madison, WI) was added to each well of the assay plates using Flying Reagent Dispenser (FRD, Aurora Discovery, San Diego, CA) and incubated the assay plates at room temperature for 30min. The luminescence signal was quantified using a ViewLux plate reader (Perkin Elmer, Shelton, CT).
Regarding `Cc1cccc(C)c1NC(=O)c1ccccc1C(=O)O`, the Potency result is “inactive”.
For `O=C(NCCN1CCOCC1)c1ccc(Cl)cc1` the value was “inactive”; for `N[C@@H](CCC(=O)Nc1ccc([N+](=O)[O-])cc1)C(=O)O`, “inactive”; for `C=CC(OCC)OCC`, “inactive”.
For `COc1nccnc1NS(=O)(=O)c1ccc(N)cc1` the value was “inactive”; for `COc1ccc2c(c1OC)C(=O)O[C@@H]2[C@H]1c2c(cc3c(c2OC)OCO3)CCN1C`, “inactive”.
For `CC(C)=O`, the Potency result is “inactive”.
For `O=C(CS(=O)Cc1ccco1)NC/C=C\COc1cc(CN2CCCCC2)ccn1` (stereo not given) the value was “inactive”; for `NCCN1CCOCC1`, “inactive”.
Consider `OCCN(CCO)c1cccc(Cl)c1`, for which the Potency result is “inactive”.
For `CC(C)=CCOC(=O)c1ccccc1` the value was “inactive”; for `Cc1[nH]cnc1-c1ccc(Cl)cc1`, “inactive”.
As to `Cc1ccsc1/C=C/C1=NCCCN1C`, the Potency result was “inactive”.
In the case of `CC(=O)c1ccc2c(c1)Cc1ccccc1-2`, the Potency is 27.3 µM (active).
For the compound `O=C(CCNNC(=O)c1ccncc1)NCc1ccccc1`, the Potency result is “inactive”.
For the compound `C[C@@H](O)[C@H]1C(=O)N2C(C(=O)O)=C(SCCN=CN)C[C@H]12`, the Potency result was “inactive”.
For `C=C1CC/C=C(\C)CC[C@@H]2[C@@H]1CC2(C)C` the value was “inactive”; for `CC(=O)CCCCn1c(=O)c2c(ncn2C)n(C)c1=O`, “inactive”.
To `O=C(OCC1(COC(=O)c2cccnc2)CCCC(COC(=O)c2cccnc2)(COC(=O)c2cccnc2)C1O)c1cccnc1` belongs “inactive”; to `O=C(OCC(O)CO)c1ccccc1Nc1ccnc2c(C(F)(F)F)cccc12` (stereo not given), “inactive”.
Consider `C[C@H](N)[C@H](O)c1cccc(O)c1`, for which the Potency entry was “inactive”.
Take `CC(=O)Nc1ccc(S(=O)(=O)Nc2ccc([N+](=O)[O-])cc2)cc1`: the Potency entry was “inactive”.
In the case of `Nc1ccc([N+](=O)[O-])c(N)c1`, the Potency entry is “inactive”.
On to `O=C1c2cccc3c2[C@H](CCC3)CN1[C@@H]1CN2CCC1CC2`, for which the Potency result was “inactive”.
In the case of `CC[C@H](C)C(=O)O[C@H]1C[C@H](O)C=C2C=C[C@H](C)[C@H](CC[C@@H](O)C[C@@H](O)CC(=O)O)[C@H]21`, the Potency result is “inactive”.
As to `Cc1cc(C(C)(C)C)c(O)c(C)c1CC1=NCCN1`, the Potency entry is “inactive”.
For `CC/C=C\CC1=C(C)CCC1=O` the value was “inactive”; for `COc1cc(NS(=O)(=O)c2ccc(N)cc2)nc(OC)n1`, “inactive”.
As to `O=C(O)c1ccc(Cl)cc1Cl`, the Potency entry is “inactive”.
To `OCCC(F)(F)C(F)(F)C(F)(F)C(F)(F)C(F)(F)C(F)(F)C(F)(F)C(F)(F)F` belongs “inactive”.
For the compound `CC(=O)NCc1c(I)c(NC(C)=O)c(I)c(C(=O)O)c1I`, the Potency result is “inactive”.
To `CC(C)NCC(O)COc1cccc2[nH]ccc12` (stereo not given) belongs “inactive”; to `O=C1CCCC(=O)O1`, “inactive”; to `CC(=O)c1sc(C)nc1C`, “inactive”.
`Brc1ccc(-c2ccccc2)cc1`: the Potency entry is “inactive”.
For `CCOc1cc(NC(C)=O)ccc1C(=O)OC` the value was “inactive”; for `CC1(C)S[C@@H]2[C@H](N=CN3CCCCCC3)C(=O)N2[C@H]1C(=O)O`, “inactive”; for `C=C(C)C(=O)OCCOP(=O)(O)OCCOC(=O)C(=C)C`, “inactive”.
Take `O=C(O)CCSSCCC(=O)O`: the Potency result is “inactive”.
To `CCCCOCCOC(=O)COc1nc(Cl)c(Cl)cc1Cl` belongs “inactive”.
